Measured values reported in PubChem BioAssay.
Active and inactive are the calls of the source. No rule for the calls is given here.

Test system: Aerobactin synthetase IucA (Klebsiella pneumoniae hvKP1)
Assay: IucA enzyme inhibition, primary screen, biochemical, Spectrum library (AID 1346200);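 also: 100% = wells without compound and 0% = wells lacking enzyme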
Conditions: malachite green pyrophosphate, A620, at 8 µM, hits give low values

| SMILES | activity remaining |
| --- | --- |
| COc1ccc2c(c1)[C@@]1(C)CCC(=O)C[C@@H]1CC2 | 118% (inactive) |
| C[N+]1(C)C2CC[C@H]1CC(OC(=O)C(O)c1ccccc1)C2 (stereo not given in full) | 95% (inactive) |
| O=c1cc(-c2ccccc2)oc2cccc(O)c12 | 99.1% (inactive) |
| O=C(O)CN1C(=O)c2cccc3cccc(c23)C1=O | 111% (inactive) |
| C[C@@H]1CC2C3C[C@H](F)C4=CC(=O)C=C[C@]4(C)[C@@]3(F)[C@@H](O)C[C@]2(C)[C@@]1(O)C(=O)CO (stereo not given in full) | 113% (inactive) |
| CCOc1ccc2nc3cc(N)ccc3c(N)c2c1 | 96.1% (inactive) |
| CC(=O)Oc1cccc2c1C(=O)c1c(OC(C)=O)cc(C(=O)O)cc1C2=O | 102% (inactive) |
| COc1cc(NS(=O)(=O)c2ccc(N)cc2)ncn1 | 92.3% (inactive) |
| CC(NCCc1ccc(O)cc1)C(O)c1ccc(O)cc1 (stereo not given) | 115% (inactive) |
| CN1C2CC3C[C@H]1C(O3)C2O (stereo not given in full) | 108% (inactive) |
